Data: PubChem BioAssay
Values joined by “and” are separate entries in the source; they are usually repeats but may differ in a detail not shown here. Identical values can stand only once. Records with an inconclusive call do not appear. Active and inactive are the calls of the source.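 The calls were made as follows, unless noted: active = inhibition above 50%, about 3 SD of the validation set; inactive = the rest.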

Columns and labels:
[1] = rapamycin-like changes in RPL19A-GFP expression – cell-based, S. cerevisiae, multiplex flow cytometry, primary screen (AID 1862; in the data active = percent of DMSO control GFP below about 86%;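 also: lower values mimic rapamycin by blocking the RPL19A rise seen in DMSO cells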); conditions: S. cerevisiae RPL19A-GFP strain, flow cytometry fluorescence, 3 h; at 10 µM; stronger effect = lower value
[2] = TOR pathway GLN3 branch reporter MEP2-GFP changes – S. cerevisiae, multiplex flow cytometry, primary screen (AID 1867;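 active = GFP response, as percent of the DMSO control, above the screen-wide mean plus 3 SD, about 139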;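 also: median GFP channel fluorescence of barcode-gated MEP2-GFP cells measured by flow cytometry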); conditions: S. cerevisiae MEP2-GFP strain, 3 h, at 10 µM, stronger effect = higher value, 100% means same as DMSO wells
[3] = TOR pathway RTG branch CIT2 reporter changes – S. cerevisiae, GFP fusion, multiplex flow cytometry, primary screen (AID 1870;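 active = percent response above a set limit, the screen-wide mean plus 3 SD, cut at about 130% in these data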;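 also: barcoded CIT2-GFP strain pooled with four other GFP strains with rapamycin as positive control; median GFP fluorescence per well over plate mean of DMSO wells so 100% = DMSO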); conditions: S. cerevisiae CIT2-GFP expression, 3 h, at 10 µM, stronger effect = higher value
[4] = TOR pathway LAP4-GFP level changes – S. cerevisiae, multiplex flow cytometry, primary screen (AID 1873;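 active = GFP signal, as percent of the solvent control, above the screen mean plus 3 SD, about 149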); conditions: S. cerevisiae LAP4-GFP expression, 3 h, at 10 µM, stronger effect = higher value
[5] = yeast AGP1-GFP level changes, GLN3 branch – cell-based, multiplex flow cytometry, S. cerevisiae, primary screen (AID 1887;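 active = GFP signal above the screen-wide mean plus 3 SD, that is over about 124.5% of the solvent control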;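 also: AGP1-GFP fusion strain of S. cerevisiae within a five-strain barcoded multiplex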); conditions: 3 h, at 10 µM, stronger effect = higher value
[6] = reduced mouse 2C T cell binding to pMHC/ICAM-1 vesicles – MLPCN validation set, flow cytometry, LFA-1/ICAM-1 modulator project, pilot screen (AID 2523;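 active = response below a set limit, under 55% cells CD8-positive and vesicle-bound, and CD8 cells' 90th-percentile brightness under 279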;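 as to vesicle binding response: mean PE anti-B7-1 fluorescence of CD8+ cells relative to row control; 100% = QL9-loaded vesicles with DMSO vehicle in the same plate row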); conditions: 2C mouse CD8+ T cells, at 7 µM, stronger effect = lower value; double positive events: measured here: CD8+/vesicle+ event percentage
[7] = target: Integrin beta-1 (Homo sapiens) + Integrin alpha-4 (Homo sapiens) (UniProt P13612+P05556); assay: alpha4beta1 integrin LIBS antibody binding reduction – U937 cells, HUTS-21 mAb, flow cytometry, validation set, VLA-4 allosteric modulator project, pilot screen (AID 2674); conditions: HUTS-21 LIBS mAb binding, at 6.7 µM, stronger effect = higher value, binding induced by LDV ligand;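 also: antibody binding induced by the VLA-4 ligand LDV present at three times its Kd; 0% = LDV ligand with antibody and no compound and 100% = antibody without LDV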
Integrin beta-1 (Homo sapiens) + Integrin alpha-4 (Homo sapiens), sequence (P05556 whole entry, looked up): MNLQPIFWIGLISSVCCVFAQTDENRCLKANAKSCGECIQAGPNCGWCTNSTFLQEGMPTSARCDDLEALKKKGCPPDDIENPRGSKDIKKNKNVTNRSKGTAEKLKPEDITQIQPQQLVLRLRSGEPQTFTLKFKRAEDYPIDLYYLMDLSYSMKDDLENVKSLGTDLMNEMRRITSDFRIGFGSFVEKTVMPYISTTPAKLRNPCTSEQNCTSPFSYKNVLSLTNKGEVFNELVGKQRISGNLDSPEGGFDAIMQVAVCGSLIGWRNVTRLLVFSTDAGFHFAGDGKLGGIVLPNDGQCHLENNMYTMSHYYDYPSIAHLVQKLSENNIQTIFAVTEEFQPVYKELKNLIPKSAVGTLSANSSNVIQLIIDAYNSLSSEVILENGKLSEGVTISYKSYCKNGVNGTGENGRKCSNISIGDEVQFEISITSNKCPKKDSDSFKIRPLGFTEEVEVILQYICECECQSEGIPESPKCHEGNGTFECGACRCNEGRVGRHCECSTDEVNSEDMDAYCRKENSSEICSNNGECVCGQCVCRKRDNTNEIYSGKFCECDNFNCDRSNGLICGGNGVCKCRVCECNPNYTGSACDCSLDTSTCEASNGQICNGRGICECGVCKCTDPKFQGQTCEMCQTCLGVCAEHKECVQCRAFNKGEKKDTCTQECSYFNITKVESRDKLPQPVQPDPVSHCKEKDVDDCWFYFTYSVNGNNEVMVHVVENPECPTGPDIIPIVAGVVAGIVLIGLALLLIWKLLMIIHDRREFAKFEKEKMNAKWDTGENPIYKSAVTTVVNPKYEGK
Integrin beta-1 (Homo sapiens) + Integrin alpha-4 (Homo sapiens), sequence (P13612 whole entry, looked up): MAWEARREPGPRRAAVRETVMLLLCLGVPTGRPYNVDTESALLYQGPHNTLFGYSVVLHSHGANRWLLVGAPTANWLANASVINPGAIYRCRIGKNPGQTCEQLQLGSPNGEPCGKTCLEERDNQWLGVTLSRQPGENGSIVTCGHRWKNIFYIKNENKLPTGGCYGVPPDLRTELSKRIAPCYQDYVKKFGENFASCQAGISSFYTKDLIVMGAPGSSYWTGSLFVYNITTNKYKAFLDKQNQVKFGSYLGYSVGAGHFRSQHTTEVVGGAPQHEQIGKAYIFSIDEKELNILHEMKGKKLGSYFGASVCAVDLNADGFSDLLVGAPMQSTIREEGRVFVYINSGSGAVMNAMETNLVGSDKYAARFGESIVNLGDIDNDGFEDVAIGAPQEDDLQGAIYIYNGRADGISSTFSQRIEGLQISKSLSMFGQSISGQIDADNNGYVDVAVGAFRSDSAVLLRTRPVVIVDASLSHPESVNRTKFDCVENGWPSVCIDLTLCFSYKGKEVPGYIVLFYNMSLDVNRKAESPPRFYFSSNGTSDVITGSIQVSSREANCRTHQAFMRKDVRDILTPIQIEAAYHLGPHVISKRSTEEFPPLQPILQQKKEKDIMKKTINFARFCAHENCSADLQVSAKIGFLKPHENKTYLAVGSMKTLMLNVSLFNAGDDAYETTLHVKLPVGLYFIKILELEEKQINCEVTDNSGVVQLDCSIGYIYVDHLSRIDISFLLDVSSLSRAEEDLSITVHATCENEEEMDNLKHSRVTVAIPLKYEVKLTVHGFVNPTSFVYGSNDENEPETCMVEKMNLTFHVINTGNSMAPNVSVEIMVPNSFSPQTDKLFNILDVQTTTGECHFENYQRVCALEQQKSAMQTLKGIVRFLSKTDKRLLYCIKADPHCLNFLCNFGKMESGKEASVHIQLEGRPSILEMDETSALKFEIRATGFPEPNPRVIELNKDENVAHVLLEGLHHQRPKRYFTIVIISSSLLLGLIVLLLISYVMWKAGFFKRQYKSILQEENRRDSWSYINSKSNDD

[8] = calorie-restriction mimetic ROS inhibitors, yeast – validation compound set, pilot screen (AID 2706;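 active = superoxide response below 65% of plate, a cut near 3 SD across the whole screen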;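 also: yeast exposed to compound for one week at 30 degrees C before staining; 100% = mean of all compound wells on the same plate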); conditions: S. cerevisiae aging, superoxide DHE fluorescence; at 10 µM; stronger effect = lower value
[9] = target: Beta-adrenergic receptor kinase 1 (Homo sapiens) (UniProt P25098); assay: GRK2 binders displacing RNA aptamer, biochemical, validation, human GRK2, bead flow cytometry (AID 488806;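 active = aptamer binding inhibition above 30%, about 3 SD of noise from non-fluorescent compounds; inactive = inhibition at or below 30%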); conditions: bead-bound GRK2, FAM-aptamer displacement, at 10 µM, stronger effect = higher value
Beta-adrenergic receptor kinase 1 (Homo sapiens), sequence (P25098 whole entry, looked up): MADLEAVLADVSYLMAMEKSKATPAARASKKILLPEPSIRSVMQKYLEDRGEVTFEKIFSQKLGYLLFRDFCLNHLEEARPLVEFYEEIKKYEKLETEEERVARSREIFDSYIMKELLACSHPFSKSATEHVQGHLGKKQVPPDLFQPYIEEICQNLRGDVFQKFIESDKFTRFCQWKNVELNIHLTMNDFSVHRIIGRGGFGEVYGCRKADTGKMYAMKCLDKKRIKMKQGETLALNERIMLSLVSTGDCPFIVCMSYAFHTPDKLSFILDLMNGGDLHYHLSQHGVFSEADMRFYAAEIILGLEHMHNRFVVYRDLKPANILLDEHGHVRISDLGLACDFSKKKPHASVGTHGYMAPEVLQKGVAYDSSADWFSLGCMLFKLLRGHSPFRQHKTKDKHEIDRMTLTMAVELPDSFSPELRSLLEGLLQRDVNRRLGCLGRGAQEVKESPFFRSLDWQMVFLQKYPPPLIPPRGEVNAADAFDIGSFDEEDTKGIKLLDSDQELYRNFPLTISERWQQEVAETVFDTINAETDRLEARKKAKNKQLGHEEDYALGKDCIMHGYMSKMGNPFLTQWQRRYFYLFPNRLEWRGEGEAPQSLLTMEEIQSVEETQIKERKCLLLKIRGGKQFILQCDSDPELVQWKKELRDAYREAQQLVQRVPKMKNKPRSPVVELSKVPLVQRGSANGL

[10] = target: Beta-2 adrenergic receptor (Homo sapiens) (UniProt P07550); assay: agonist-induced loss of surface beta2AR – cell-based, FAP fluorogen, flow cytometry, validation set, pilot screen (AID 504459;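 active = percent response above 42, roughly 3 SD of non-fluorescent test compounds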;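 also: agonist-driven loss of surface beta2AR via internalization measured by FAP dye flow cytometry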); conditions: Am2.2-beta2AR cells, at 10 µM, stronger effect = higher value
Beta-2 adrenergic receptor (Homo sapiens), sequence (P07550 whole entry, looked up): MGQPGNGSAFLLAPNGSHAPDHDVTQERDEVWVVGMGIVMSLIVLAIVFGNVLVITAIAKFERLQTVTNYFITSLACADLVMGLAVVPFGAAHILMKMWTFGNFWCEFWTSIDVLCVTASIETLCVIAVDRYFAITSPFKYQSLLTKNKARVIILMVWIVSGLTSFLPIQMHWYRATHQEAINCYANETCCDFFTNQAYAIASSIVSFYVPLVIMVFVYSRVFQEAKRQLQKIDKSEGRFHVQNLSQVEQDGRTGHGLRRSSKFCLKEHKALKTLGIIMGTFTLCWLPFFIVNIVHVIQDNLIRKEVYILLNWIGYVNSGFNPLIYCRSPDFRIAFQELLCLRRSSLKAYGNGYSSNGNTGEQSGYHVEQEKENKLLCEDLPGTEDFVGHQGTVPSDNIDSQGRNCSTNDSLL

[11] = target: AP-2 complex subunit beta (Homo sapiens) (UniProt P63010); assay: beta-arrestin/AP2 interaction blockers – biochemical, validation set, GST-AP2 beads, flow cytometry, pilot screen (AID 504541;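 active = inhibition above 54%, about 3 SD of non-fluorescent compounds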;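 also: AP2 carries R879A mutation and is captured from E. coli lysate; bead-bound FITC arrestin peptide fluorescence measuring arrestin peptide binding to AP2; 0% = DMSO wells and 100% = excess unlabeled arrestin peptide control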); conditions: FITC arrestin peptide, at 10 µM, stronger effect = higher value, AP2 beta2 appendage fragment, R879A mutant
AP-2 complex subunit beta (Homo sapiens), sequence (P63010 whole entry, looked up, the tested form may be a part, one chain of several): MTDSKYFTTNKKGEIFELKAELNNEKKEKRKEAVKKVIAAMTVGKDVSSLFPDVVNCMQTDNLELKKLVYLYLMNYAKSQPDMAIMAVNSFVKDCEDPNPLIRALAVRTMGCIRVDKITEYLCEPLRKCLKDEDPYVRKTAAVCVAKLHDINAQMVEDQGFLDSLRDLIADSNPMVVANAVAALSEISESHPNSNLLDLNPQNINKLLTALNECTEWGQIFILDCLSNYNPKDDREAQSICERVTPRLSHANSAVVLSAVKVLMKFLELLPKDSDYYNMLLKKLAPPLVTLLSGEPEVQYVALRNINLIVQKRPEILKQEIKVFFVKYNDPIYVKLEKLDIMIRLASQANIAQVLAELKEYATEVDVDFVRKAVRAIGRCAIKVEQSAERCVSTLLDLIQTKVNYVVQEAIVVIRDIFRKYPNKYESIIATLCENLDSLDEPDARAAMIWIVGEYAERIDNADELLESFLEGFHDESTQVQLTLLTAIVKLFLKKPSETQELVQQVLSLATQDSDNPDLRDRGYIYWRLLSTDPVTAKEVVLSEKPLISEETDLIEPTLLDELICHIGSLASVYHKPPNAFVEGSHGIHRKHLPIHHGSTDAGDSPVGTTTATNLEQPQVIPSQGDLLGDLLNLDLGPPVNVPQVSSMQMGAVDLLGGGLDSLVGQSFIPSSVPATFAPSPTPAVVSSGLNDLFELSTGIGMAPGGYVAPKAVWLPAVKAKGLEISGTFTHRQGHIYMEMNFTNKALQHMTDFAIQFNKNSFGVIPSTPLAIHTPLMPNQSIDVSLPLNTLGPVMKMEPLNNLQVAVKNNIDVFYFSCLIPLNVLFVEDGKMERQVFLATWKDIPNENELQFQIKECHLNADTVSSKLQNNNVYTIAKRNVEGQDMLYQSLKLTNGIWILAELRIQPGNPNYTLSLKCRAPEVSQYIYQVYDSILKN

[12] = cytosolic pH regulators acting via V-ATPase – S. cerevisiae, pHLuorin, HTS validation (AID 504600; in the data active = response above about 15%;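 also: plate controls were DMSO for no effect and reference compound for full effect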); conditions: V-ATPase proton transport, at 10 µM, stronger effect = higher value
[13] = tested on: anti-desmoglein-3 scFv antibody binding to human DSG3; assay: blockers of pathogenic pemphigus antibody–desmoglein-3 binding – biochemical, validation compound set, bead-based, flow cytometry, pilot screen (AID 588368;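 active = binding below the plate cutoff, the plate median minus 3 SD, with a reading above zero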;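 also: signal is the median channel fluorescence of bead-bound GFP antibody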); conditions: Protein G beads, DSG3-Fc, scFv-GFP binding, at 10 µM, stronger effect = lower value
[14] = Nile Red efflux blockade in pump-expressing yeast – validation compound set, multiplex, phenotypic, pilot screen (AID 588506;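 active = efflux inhibition above 0.42, the validation set average plus 4 SD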;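 also: Nile Red retained in cells so higher fluorescence means more efflux inhibition; 0 = negative control wells and 1 = enniatin B 25 µM full block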); conditions: S. cerevisiae pump-expressing triplex, Nile Red efflux flow cytometry; at 10 µM; stronger effect = higher value; the pumps come from Candida albicans
[15] = target: ATP-binding cassette sub-family B member 6 (Homo sapiens) (UniProt Q9NP58); assay: blockers of ABCB6-driven porphyrin uptake – K562-ABCB6 cells, flow cytometry, validation set, pilot screen (AID 588550;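 active = inhibition above the screen-wide mean plus 3 SD, about 51%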;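 also: 0% = DMSO wells and 100% = benzethonium chloride 70 µM positive control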); conditions: K562-ABCB6 porphyrin accumulation, 1 h, at 10 µM, stronger effect = higher value
ATP-binding cassette sub-family B member 6 (Homo sapiens), sequence (Q9NP58 whole entry, looked up): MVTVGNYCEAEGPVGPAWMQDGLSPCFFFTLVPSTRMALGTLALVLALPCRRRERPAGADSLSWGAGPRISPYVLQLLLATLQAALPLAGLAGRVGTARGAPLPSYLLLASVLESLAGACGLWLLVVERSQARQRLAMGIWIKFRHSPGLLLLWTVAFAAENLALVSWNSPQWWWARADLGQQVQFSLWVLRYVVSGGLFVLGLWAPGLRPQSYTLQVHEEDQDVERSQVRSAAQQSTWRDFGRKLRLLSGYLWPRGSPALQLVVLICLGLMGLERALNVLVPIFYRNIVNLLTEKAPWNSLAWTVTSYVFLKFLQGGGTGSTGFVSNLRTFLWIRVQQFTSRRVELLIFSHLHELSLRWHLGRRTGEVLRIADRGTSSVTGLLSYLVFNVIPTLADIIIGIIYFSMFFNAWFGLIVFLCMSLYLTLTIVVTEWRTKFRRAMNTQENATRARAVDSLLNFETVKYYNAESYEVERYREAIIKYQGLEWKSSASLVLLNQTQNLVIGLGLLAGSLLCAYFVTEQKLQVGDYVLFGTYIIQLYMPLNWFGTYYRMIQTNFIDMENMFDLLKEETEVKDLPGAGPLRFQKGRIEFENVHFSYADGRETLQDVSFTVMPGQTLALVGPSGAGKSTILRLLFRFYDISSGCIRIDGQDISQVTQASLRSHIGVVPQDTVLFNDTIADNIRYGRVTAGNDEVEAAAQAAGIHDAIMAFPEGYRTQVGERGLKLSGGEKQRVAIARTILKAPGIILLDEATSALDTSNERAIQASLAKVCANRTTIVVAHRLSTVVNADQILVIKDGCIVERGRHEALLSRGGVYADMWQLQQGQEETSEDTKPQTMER

[16] = AML differentiation inducers, ER-HoxA9 marrow cells – cell-based, GFP/MAC1 double positive, flow cytometry, validation set, primary screen (AID 588685;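 active = differentiation response of at least 50%, scaled between solvent and reference control, from cells with both markers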;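 also: compound exposure lasts four days before antibody staining and flow analysis; 0% = DMSO wells and 100% = 5 µM fulvestrant positive control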); conditions: stronger effect = higher value, normalized: vehicle 0, fulvestrant 100

CCCCCC(=O)O[C@]1(C(C)=O)CC[C@H]2[C@@H]3CCC4=CC(=O)CC[C@]4(C)[C@H]3CC[C@@]21C
60%: double positive events [6]
inactive: percent of DMSO control GFP [1] 98.9% | GFP response vs DMSO [2] 95.6% | percent response of DMSO control [3] 94.5% | GFP response vs DMSO [4] 108% | GFP response, % of DMSO [5] 98.1% | vesicle binding response [6] 153% | inhibition [7] -17.2% | superoxide response (% of plate) [8] 105% | aptamer binding inhibition [9] 0% | response [10] 6.12% | inhibition [11] 18.3% | response [12] -0.4% | binding (% of control) [13] 105% | efflux inhibition (fraction of control) [14] -0.155 | inhibition [15] 2% | differentiation response [16] -0.18%

CC1(C)S[C@@H]2[C@H](NC(=O)Cc3ccccc3)C(=O)N2[C@H]1C(=O)O
66.2%: double positive events [6]
inactive: percent of DMSO control GFP [1] 105% | GFP response vs DMSO [2] 102% | percent response of DMSO control [3] 98.3% | GFP response vs DMSO [4] 101% | GFP response, % of DMSO [5] 119% | vesicle binding response [6] 185% | inhibition [7] 15.1% | superoxide response (% of plate) [8] 92.1% | aptamer binding inhibition [9] 3% | response [10] -19.9% | inhibition [11] 1.23% | response [12] -1.26% | binding (% of control) [13] 99.7% | efflux inhibition (fraction of control) [14] 0.08 | inhibition [15] 10% | differentiation response [16] 2.89%

COc1ccccc1NC(=O)N1CCc2[nH]c3ccc(Cl)cc3c2C1
62.4%: double positive events [6]
inactive: percent of DMSO control GFP [1] 101% | GFP response vs DMSO [2] 110% | percent response of DMSO control [3] 102% | GFP response vs DMSO [4] 121% | GFP response, % of DMSO [5] 94% | vesicle binding response [6] 135% | inhibition [7] -11.8% | superoxide response (% of plate) [8] 102% | aptamer binding inhibition [9] 2% | response [10] -11.2% | inhibition [11] -2.38% | response [12] 1.31% | binding (% of control) [13] 121% | efflux inhibition (fraction of control) [14] -0.42 | inhibition [15] -33% | differentiation response [16] 18.8%

Cc1ccc(N(CC2=NCCN2)c2cccc(O)c2)cc1
inactive: percent of DMSO control GFP [1] 107% and 88.9% and 106% | GFP response vs DMSO [2] 107% and 126% and 96.9% | percent response of DMSO control [3] 112% and 107% and 114% | GFP response vs DMSO [4] 105% and 80.3% and 113% | GFP response, % of DMSO [5] 105% and 95.6% and 106% | vesicle binding response [6] 164% and 159% and 183% | inhibition [7] -12.4% and 6.46% and 1.62% | superoxide response (% of plate) [8] 94.9% and 91.2% and 102% | aptamer binding inhibition [9] -2% and 0% and -7% | response [10] -2.19% | inhibition [11] -1.88% and 0.96% and -11.2% | response [12] 1.2% and -3.77% and 0.74% | binding (% of control) [13] 98.2% and 102% and 97.7% | efflux inhibition (fraction of control) [14] -0.05 and 0.23 and -0.24 | inhibition [15] 9% and 4% and 7% | differentiation response [16] -34.1% and 3.28% and -18%
48.5% and 66.6% and 52.4%: double positive events [6]

CC1(C)S[C@@H]2[C@H](NC(=O)[C@H](N)c3ccccc3)C(=O)N2[C@H]1C(=O)O
inactive: percent of DMSO control GFP [1] 94.2% and 101% | GFP response vs DMSO [2] 112% and 102% | percent response of DMSO control [3] 110% and 102% | GFP response vs DMSO [4] 73.2% and 108% | GFP response, % of DMSO [5] 93.1% and 112% | vesicle binding response [6] 234% and 191% | inhibition [7] 6.46% and 15.1% | superoxide response (% of plate) [8] 95.9% and 95% | aptamer binding inhibition [9] 4% and 7% | response [10] -4.57% and -17.9% | inhibition [11] 0.2% and -9.24% | response [12] 4.43% and -37.5% | binding (% of control) [13] 108% and 102% | inhibition [15] 4% and 0% | differentiation response [16] -1.64% and -7.94%
68.4% and 59.6%: double positive events [6]

Cc1ccc(/C=N/NC(=O)C2(C)CC2(Br)Br)cc1 (stereo not drawn)
inactive: percent of DMSO control GFP [1] 101% | GFP response vs DMSO [2] 98.7% | percent response of DMSO control [3] 98.6% | GFP response vs DMSO [4] 130% | GFP response, % of DMSO [5] 105% | vesicle binding response [6] 184% | inhibition [7] -7.79% | superoxide response (% of plate) [8] 84.5% | aptamer binding inhibition [9] -4% | response [10] -4.63% | inhibition [11] 4.52% | response [12] 1.48% | binding (% of control) [13] 104% | efflux inhibition (fraction of control) [14] -0.22 | inhibition [15] -2% | differentiation response [16] -11.9%
60.8%: double positive events [6]

CN=C(NC#N)NCCSCc1nc[nH]c1C
62.1%: double positive events [6]
inactive: percent of DMSO control GFP [1] 102% | GFP response vs DMSO [2] 101% | percent response of DMSO control [3] 109% | GFP response vs DMSO [4] 94.8% | GFP response, % of DMSO [5] 102% | vesicle binding response [6] 195% | inhibition [7] -14.5% | superoxide response (% of plate) [8] 104% | aptamer binding inhibition [9] -1% | response [10] 3.13% | inhibition [11] 5.55% | response [12] 0.96% | binding (% of control) [13] 103% | efflux inhibition (fraction of control) [14] -0.44 | inhibition [15] 9% | differentiation response [16] -10.4%
